Consider 40 compounds from PubChem BioAssay (NCATS).

Inconclusive results are not listed. Active and inactive are the calls of the source. Calls come from the whole dose curve; as a rule, active = well fitted curve in the direction sought with a large enough effect; inconclusive = small, poorly fitted or top-dose-only effect, or effect the other way, or another doubt; inactive = no such curve, though single readings can be large or run the other way.

Sequence of Transient receptor potential cation channel subfamily V member 1 (Homo sapiens) (Q8NER1 whole entry, looked up): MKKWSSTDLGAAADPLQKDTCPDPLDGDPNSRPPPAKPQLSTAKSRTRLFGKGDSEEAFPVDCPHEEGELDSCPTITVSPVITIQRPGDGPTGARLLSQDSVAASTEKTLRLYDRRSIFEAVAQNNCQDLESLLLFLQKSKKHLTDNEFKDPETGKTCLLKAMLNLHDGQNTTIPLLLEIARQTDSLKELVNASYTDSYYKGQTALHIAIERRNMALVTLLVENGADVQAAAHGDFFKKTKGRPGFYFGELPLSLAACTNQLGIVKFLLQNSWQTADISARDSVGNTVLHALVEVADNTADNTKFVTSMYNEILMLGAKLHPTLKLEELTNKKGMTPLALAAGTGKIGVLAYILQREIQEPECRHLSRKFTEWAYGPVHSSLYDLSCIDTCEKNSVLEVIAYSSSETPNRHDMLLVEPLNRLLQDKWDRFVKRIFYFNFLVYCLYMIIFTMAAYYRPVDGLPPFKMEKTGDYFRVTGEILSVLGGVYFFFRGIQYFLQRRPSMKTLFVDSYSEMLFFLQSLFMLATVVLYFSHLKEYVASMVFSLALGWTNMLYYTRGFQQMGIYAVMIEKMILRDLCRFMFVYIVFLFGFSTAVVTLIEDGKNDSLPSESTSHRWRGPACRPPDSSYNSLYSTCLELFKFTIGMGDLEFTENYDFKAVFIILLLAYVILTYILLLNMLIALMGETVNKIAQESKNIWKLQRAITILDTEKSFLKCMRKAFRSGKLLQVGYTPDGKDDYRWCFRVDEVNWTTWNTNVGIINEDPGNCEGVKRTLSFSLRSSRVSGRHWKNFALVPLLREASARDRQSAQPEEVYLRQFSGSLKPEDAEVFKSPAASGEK

The experiment addresses Transient receptor potential cation channel subfamily V member 1 (Homo sapiens) (UniProt Q8NER1). Nature of the experiment: HTS Assay for Compounds that Act as Enhancers of the Vanilloid Receptor 1 (AID 488979). The settings on record: TRPV1-expressing cells, enhancer of channel activity, stimulated with capsaicin at EC20; series mostly up to 41.7 µM. From the text: The transient receptor potential ion channel, family V, number 1, (TRPV1) is one of the most important molecular transducers of painful stimuli and a potential target for analgesic drug development. Although recent clinical trials with orthosteric antagonists have not produced a successful drug because of a hyperthermia side effect and their tendency to block thermal noxious pain, this ion channel is undeniably well placed in the pain pathway, and the idea of blocking pain signals before they enter the CNS is an excellent concept and of proven efficacy when TRPV1 agonists are used. We propose a new approach involving allosteric modulation to impose an activity-dependent constraint within the context of inflammation and tissue damage that would alter the responsiveness of the channel in a way that an orthosteric vanilloid antagonist cannot achieve. We believe that the allosteric modulator approach has not been explored for this target.
The main goal of this proposal is to identify additional, new, potent allosteric modulators of TRPV1 that can be used to investigate TRPV1 function. Our recent report provides evidence of proof of concept, but the compounds are just at the edge of utility in terms of potency. […] The question of whether they can be used as analgesic agents is complex, but if suitable compounds are identified then testing for analgesic properties will be conducted.
Upon TRPV1 activation in TRPV1 cells, the channel opens and extracellular cations flow through the channel into the cytosol. A calcium binding dye (Fluo-8) becomes fluorescent when bound to calcium. This dye is pre-loaded into cells and is used as a marker for calcium influx.
The amount of accumulated calcium is precisely quantified using the FDSS kinetic reader and the calcium dye.
For the HTS assay, freshly prepared cells are plated at a density of 2000/well in 3 ul medium in 1536-well plates and cultured overnight at 35.5C. Cells will be loaded with 1 ul of the homogeneous calcium dye (ABD Bioquest) at room temperature for 40 to 90 minutes. Plates will be loaded into the FDSS kinetic reader and a 1 sec / cycle for 10 second baseline signal will be measured. Compound library will then be added with a pintool at 23 nl and measured kinetically for 3 minutes. This portion of the read is considered the agonist portion of the screen. Following the 3 minutes of incubation, an on board pipettor will deliver 1 ul of capsaicin for a final concentration equal to the EC20. Signal will be measured kinetically for an additional 2 minutes. This portion of the read is considered the allosteric enhancer portion of the screen.
The FDSS reader has a standard filter set capable of measuring calcium bound Fluo-8 (ex=480 and em=520 nm).
As for `NS(=O)(=O)c1cccc2c1c([N+](=O)[O-])cc1nc(O)c(O)nc12`, the result was inactive.

In the case of `[Li+]`, the outcome was inactive.

Turning to `O=C(N[C@@H](Cc1ccccc1)C(=O)CCl)OCc1ccccc1`, the result was inactive.

As to `N=C(N)SCCc1cnc[nH]1`, the result was inactive.

On to `COc1cccc(OC)c1OCCNCC1CSc2ccccc2O1` (stereo not given), for which the outcome was inactive.

`NCCCCN=C(N)N`: the result was inactive.

Take `O=c1[nH]c2cc(Cl)ccc2c(O)c1-c1ccc(Oc2ccccc2)cc1`: the outcome was inactive.

Take `O=C(O)c1cccnc1C(=O)O`: the result was inactive.

On to `COC(=O)[C@H](NC(=O)c1cc(-c2ccccc2)nc2ccccc12)c1ccccc1`, for which the outcome was inactive.

On to `N[C@H](C(=O)O)[C@H](O)C(=O)O`, for which the result was inactive.

As for `CC(C)(CO)Cc1cc(C(C)(C)C)c(O)c(C(C)(C)C)c1`, the result was inactive.

Take `Cn1cc(C(=O)OCC2CCN(CCNS(C)(=O)=O)CC2)c2ccccc21`: the result was inactive.

`N[C@@H](CS(=O)O)C(=O)O`: the outcome was inactive.

`CCN(c1nc(N)c(C(=O)N=C(N)N)nc1Cl)C(C)C`: the outcome was inactive.

With `O=C(O)Cc1c[nH]c2ccc(O)cc12`, the outcome was inactive.

For the compound `Cn1c(=O)c2[nH]c(C3CCCC3)nc2n(C)c1=O`, the outcome was inactive.

Take `OCC1NCC(O)C(O)C1O` (stereo not given): the result was inactive.

As for `O=C(O)C1=CCNCC1`, the result was inactive.

On to `CC(/C=C/c1cccc(Oc2ccc(F)cc2)c1)N(O)C(N)=O` (stereo not given), for which the result was inactive.

Consider `COc1ccc2c(c1)CCC1C2CC[C@@]2(C)C1CC[C@@H]2NCCCCCCN1C(=O)C=CC1=O` (stereo not given in full), for which the outcome was inactive.

Turning to `CC(N)=O`, the result was inactive.

Regarding `COc1cc(N)c(Cl)cc1C(=O)OCCN1CCCCC1`, the outcome was inactive.

For the compound `NC(C(=O)N[C@@H]1C(=O)N2C(C(=O)O)=C(Cl)CS[C@H]12)c1ccccc1` (stereo not given in full), the result was inactive.

With `Nc1ccc(-c2ccc3ccccc3n2)cc1`, the outcome was inactive.

On to `O=C(O)c1ccccc1Nc1cccc(OCc2ccc3ccccc3n2)c1`, for which the outcome was inactive.

Turning to `NCC(O)c1ccc(O)c(O)c1` (stereo not given), the outcome was inactive.

Turning to `CC(=O)[C@H]1CCC2C3CC=C4C[C@@H](OS(=O)(=O)O)CC[C@]4(C)C3CC[C@@]21C` (stereo not given in full), the result was inactive.

As to `O=C(O)/C=C/c1cnc[nH]1`, the outcome was inactive.

Take `O=C1Cc2c([nH]c3ccc(Br)cc23)-c2ccccc2N1`: the result was inactive.

For `O=C(O)CCC(=O)N1CCCC1C(=O)O` (stereo not given), the outcome was inactive.

Regarding `CC(C)(C)c1cc(/C=C(\C#N)C(N)=S)cc(C(C)(C)C)c1O`, the outcome was inactive.

With `C=CCn1c(=O)c2c(nc(-c3ccc(S(=O)(=O)O)cc3)n2C)n(C)c1=O`, the outcome was inactive.

Regarding `Oc1cc(O)c2c(c1)O[C@H](c1ccc(O)c(O)c1)[C@@H](O)C2`, the outcome was inactive.

As to `CCCCC[C@H](CC(=O)NO)C(=O)N[C@H](C(=O)N1CCC[C@H]1CO)C(C)C`, the outcome was inactive.

Turning to `N=S(=O)(O)Cc1noc2ccccc12`, the outcome was inactive.

Turning to `O=C1OC(=O)C2C3CCC(O3)C12` (stereo not given), the result was inactive.

Take `O=c1ccn([C@@H]2O[C@H](COP(=O)(O)OP(=O)(O)O)[C@@H](O)[C@H]2O)c(=O)[nH]1`: the result was inactive.

For the compound `CC1C(=O)N(C)C(=O)c2nc[nH]c21` (stereo not given), the result was inactive.

`CN1CCN(c2nc3cc(C(F)(F)F)ccc3n3cccc23)CC1`: the result was inactive.

Regarding `Cc1nc2c(OCc3ccccc3)cccn2c1CC#N`, the outcome was inactive.
